Screens deposited in PubChem BioAssay by National Center for Advancing Translational Sciences (NCATS).
Rab9 promoter act – activates the Rab9 promoter; Huh7 Rab9 promoter-luciferase reporter, luminescence, 24 h; Potency, µM (highest dose often 9.22 µM), hits mostly activators; actives 2.8% (n = 320,000); AID 485297; further: nearly all actives have a fitted effect of over 60% in size
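Luminescence read-out: Huh7 cells stably expressing Rab9-luciferase, treated 24 h with compound at 37 °C, then lysed with luciferase reagent for 10 min at ambient before reading.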
FLuc counter – firefly luciferase modulation, counter-screen for miR-21 project. P08659. purified FLuc, Km substrates, luminescence inhibition. Potency, µM (series often up to 57.5 µM), most hits filed as inhibitors. actives 6.9% (n = 360,000); further: nearly all actives have a fitted effect of over 55% in size
Target sequence (P08659 whole entry, looked up): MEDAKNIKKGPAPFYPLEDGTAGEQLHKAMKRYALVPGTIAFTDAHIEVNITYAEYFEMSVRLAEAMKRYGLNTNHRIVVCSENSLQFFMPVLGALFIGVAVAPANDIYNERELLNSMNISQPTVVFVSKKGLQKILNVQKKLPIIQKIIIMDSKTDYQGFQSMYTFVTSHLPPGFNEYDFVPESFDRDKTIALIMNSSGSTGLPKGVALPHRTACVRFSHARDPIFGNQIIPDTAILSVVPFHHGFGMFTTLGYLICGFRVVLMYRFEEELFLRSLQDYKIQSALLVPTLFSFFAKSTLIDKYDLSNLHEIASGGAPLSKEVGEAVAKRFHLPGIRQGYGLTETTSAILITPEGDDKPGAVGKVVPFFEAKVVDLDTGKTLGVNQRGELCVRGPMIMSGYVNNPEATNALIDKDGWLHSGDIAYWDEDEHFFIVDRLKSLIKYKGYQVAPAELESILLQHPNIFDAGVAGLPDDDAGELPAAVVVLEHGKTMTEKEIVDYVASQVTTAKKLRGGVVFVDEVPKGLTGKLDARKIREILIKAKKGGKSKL
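Purified P. pyralis luciferase, 10 nM final, with Km-level 10 uM D-luciferin and 10 uM ATP in 50 mM Tris acetate pH 7.5, 10 mM Mg acetate, 0.01% Tween-20, 0.05% BSA; 6-point qHTS titration about 60 µM downward; luminescence read.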
NPC1 prom act – activates the NPC1 promoter | Huh7 NPC1 promoter luciferase reporter, 24 h | Potency, µM (top dose mostly 9.22 µM), actives largely listed as activators | actives 2.4% (n = 320,000) | AID 485313; further: nearly all actives have a fitted effect of over 60% in size
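Luminescence read-out of NPC1 promoter-driven luciferase in stably transfected Huh7 cells; compounds delivered in DMSO and left 24 h at 37C, 5% CO2, qHTS titration format.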
ELG1 genotoxic – inducers of genotoxicity in HEK293T ELG1-luciferase cells; Potency, µM (series often up to 46 µM), hits mostly activators; actives 1.3% (n = 330,000); HEK293T ELG1-luciferase reporter, luminescence, 16 h; further: nearly all actives have a fitted effect of over 60% in size
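Step 1: seed 2,000 HEK293T ELG1-luciferase cells per well. Step 2: add compound or DMSO, incubate 16 hr at 37 °C. Step 3: ONE-Glo, 30 min at room temperature, read luminescence.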
KinaseGlo FLuc – blocks Kinase-Glo luciferase, a counter-screen artifact. Q27757. Kinase-Glo luciferase, ATP luminescence, 8 min. Potency, µM (titrated, usually from 38.3 µM), hits mostly inhibitors. actives 0.28% (n = 200,000). AID 1379; further: nearly all actives have a fitted effect of over 60% in size
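Kinase-Glo luciferase light output from ATP and luciferin was measured with 10 uM ATP, within the enzyme's linear range. Buffer: 50 mM imidazole pH 7.2, 50 mM KCl, 7 mM MgCl2, 0.01% Tween 20, 0.05% BSA; luminescence read after 8 min at ambient temperature.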
SMN2 splice enh – SMN2 splice variant enhancement | HEK293 SMN2-luciferase splicing reporter, luminescence, 30-36 h | Potency, µM (titrated, usually from 46.1 µM), usual class: activators | actives 2.8% (n = 210,000) | AID 1458; further: nearly all actives have a fitted effect of over 55% in size
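qHTS luciferase splicing reporter: luminescence rises when SMN2 exon 7 is included in transfected HEK293 cells. Compound exposure lasted 30-36 h at 37C, with 4.5 mM final sodium butyrate as control, followed by a ONE-Glo read.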
A number is an active result; . = inactive; ? = inconclusive; / = not tested or not shown; [ ] = dose if it differs, or a comment. A selection: hits, their analogues and other compounds. The true share with any hit is near 7.3%. The call rests on the fitted dose curve; in most records, active means well fitted curve in the direction sought with a large enough effect; inconclusive means small, poorly fitted or top-dose-only effect, or another doubt; inactive means no such curve, though single readings can be large; an effect the other way counts as inactive or inconclusive.

SMILES | Rab9 promoter act | FLuc counter | NPC1 prom act | ELG1 genotoxic | KinaseGlo FLuc | SMN2 splice enh
CNC(=O)Nc1ccccc1F | . | . | . | . | . | .
CCCCN1C(=O)C(O)(CC(=O)c2ccc(C(C)(C)C)cc2)c2ccccc21 (configuration not stated) | / | . | / | / | / | .
COc1cc(C(=O)Nc2cccc(-c3nc4cc(C)ccc4o3)c2C)cc(OC)c1OC | . | 0.95µM | . | . | . | .
Cc1cc(C)n2nc(C(=O)Nc3ccc4c(c3)OCO4)nc2n1 | . | 24µM | . | ? | ? | ?
CCOc1ccccc1C(=O)Nc1c(C(=O)Nc2ccc(F)cc2)oc2ccccc12 | / | . | / | / | / | .
N/C(=N\OC(=O)c1cccc2ccccc12)c1ccncc1 | . | 23.9µM | . | ? | / | /
COc1ccc(NC(=O)c2ccco2)cc1NC(=O)c1cccs1 | . | . | . | . | . | 4.5µM
CC(C)N(Cc1nc(-c2ccccc2)no1)C(=O)C(C)(C)C | . | . | . | . | . | .
COc1ccc(-c2noc(CN(C(=O)C(C)(C)C)C(C)C)n2)cc1 | . | ? | . | 14.6µM | . | .
Cc1ccc2nc(SCc3nc4ccccc4c(=O)[nH]3)[nH]c2c1 | 2.82µM | 9.53µM | ? | . | . | 22.4µM
COc1ccc(C(=O)Nc2cccc(NC(=O)c3cccs3)c2)cc1 | . | 9.5µM | . | . | / | /
N#CCCN1CCCc2cc(N=Nc3ccc(C(F)(F)F)cc3)ccc21 | ? | 13µM | ? | . | / | /
Cc1nn(-c2ccccc2)c2sc(C(=O)Nc3cccc(Cl)c3)cc12 | / | . | / | / | / | .
O=C(Nc1nc2ccsc2c(=O)s1)c1ccco1 | ? | 15µM | ? | ? | / | /
Cn1c(N2CCOCC2)c(/C=N/OC(=O)c2ccc(F)cc2)c2ccccc21 | . | 9.5µM | . | . | . | .
CCc1nnc(NC(=O)c2ccc3c(c2)C(=O)N(C(C)(C)C)C3=O)s1 | 3.16µM | 2.69µM | 3.55µM | ? | . | ?
N#C/C(C(N)=O)=c1/ccc2c(c1)N1C3=C(CCCC3)CC3CCCCC31N=2 (configuration not stated) | . | 8.5µM | . | . | ? | .
CCC(Sc1ncccc1C(=O)Oc1ccccc1Cl)C(=O)Nc1ccccc1OC (configuration not stated) | / | . | / | / | / | /
C=C1c2c(Cl)ccc(O)c2C(O)=C2C(=O)[C@@]3(O)C(O)=C(C(N)=O)C(=O)[C@@H](N(C)C)[C@@H]3[C@@H](O)[C@H]12 | / | / | / | / | . | .
O=C(/N=C1\NC(=O)C(F)(C(F)(F)F)S1)NC1CCCCC1 (configuration not stated) | . | 13.5µM | . | . | . | ?
Cc1cc(NC(=O)c2cccnc2)cc(-c2nc3cc(Cl)ccc3o2)c1O | / | . | / | / | / | /
CCOC(=O)c1ccc(NC(=O)Cn2nc(C)c3nn(-c4ccc(Cl)cc4)c(C)c3c2=O)cc1 | / | . | / | / | / | /
COc1cc(/C=C/c2ccccc2)oc(=O)c1 | / | / | / | / | / | 8.91µM
O=C1c2ccccc2NC(c2ccco2)N1/N=C/c1ccco1 (configuration not stated) | ? | . | . | . | . | ?
Cc1nnc2c(N3CCN(c4ccc(F)cc4)CC3)nc3ccc(C(=O)c4ccccc4)cc3n12 | / | . | / | / | / | /
SMILES | Rab9 promoter act | FLuc counter | NPC1 prom act | ELG1 genotoxic | KinaseGlo FLuc | SMN2 splice enh
Cc1ccc(NC(=O)c2ccccn2)c(Br)c1 | 2.8µM | 7.6µM | ? | 4.1µM | / | /
Cc1ccc2c(COC(=O)c3ccccc3Cl)cc(=O)oc2c1 | . | 0.849µM | ? | 14.6µM | / | /
O=C(CSc1ccccc1)Nc1ccc(-c2nc3ccccc3[nH]2)cc1 | 3.2µM | ? | 2.2µM | ? | . | 8.9µM
CC(=C/c1ccco1)/C=N/NC(=O)c1ccncc1 | . | 17µM | . | . | / | /
COc1ccc(-n2c(SCC(=O)N3CCC(C)CC3)nc3c([nH]c4ccccc43)c2=O)cc1 | / | . | / | / | / | /
CCOc1ccc(N=C2NN=C(c3cc(C)n(CC4CCCO4)c3C)CS2)cc1 (configuration not stated) | ? | 13.5µM | . | . | . | .
CCCCOC(=O)c1[nH]c2c(c1C)C(=O)CC(c1cc(OC)c(OC)c(OC)c1)C2 (configuration not stated) | . | . | . | . | . | .
COc1cccc(-n2ccnc2SCC(=O)Nc2ccc(Cl)c(Cl)c2)c1 | / | . | / | / | / | /
c1ccc(-c2noc(-c3cccnc3)n2)nc1 | 2µM | 13µM | 2.8µM | 5.2µM | ? | 11µM
Cc1nn(CCC(=O)N2CCN(c3ccccc3)CC2)c(C)c1S(=O)(=O)N1CCCC1 | / | . | / | / | / | /
COc1ccccc1C(=O)NCCn1cc(SCC(=O)Nc2ccccc2F)c2ccccc21 | / | . | / | / | / | .
COc1ccccc1-c1noc(-c2ccccc2C(=O)NCc2ccco2)n1 | . | 19µM | . | . | . | .
C=Cc1ccc(Cn2c(SCC(=O)N3CCN(c4ccc(F)cc4)CC3)nc3ccccc32)cc1 | / | . | / | / | / | .
COc1ccc(CNC(=O)c2cc(COc3c(F)cccc3F)on2)cc1OC | . | . | . | . | / | /
O=[N+]([O-])c1ccc(S(=O)(=O)Nc2cccc(-c3ccc(N4CCOCC4)nn3)c2)cc1 | . | 3.4µM | ? | ? | / | /
Cc1ccc(C(=O)Nc2nc(C)c(C)s2)o1 | 3.2µM | 6.7µM | ? | ? | ? | 14µM
CCc1ccc(C2c3c(-c4cc(C)ccc4O)n[nH]c3C(=O)N2CCO)cc1 (configuration not stated) | / | . | / | / | / | .
Cc1ccc2nc(-c3cccs3)oc(=O)c2c1 | . | 9.5µM | . | . | . | .
Cc1ccc(C)c(C(=O)O/N=C(\N)c2ccc(Br)cc2)c1 | . | 15µM | ? | ? | . | ?
O=c1sc2ccccc2n1COc1ccc(Cl)cc1 | ? | 19µM | . | ? | . | .
Cc1nnc(N2CCCC(C(=O)NCCc3ccc(Cl)cc3)C2)c2nn(-c3ccccc3)c(C)c12 (configuration not stated) | / | . | / | / | / | /
COc1ccc(C2=NN(C(=O)CSc3ncccn3)C(c3cccc(OC)c3OC)C2)cc1 (configuration not stated) | . | . | . | . | . | .
COc1cccc(NC(=O)C2CCCN(S(=O)(=O)c3ccc4[nH]c(=O)ccc4c3)C2)c1 (configuration not stated) | / | . | / | / | / | /
C=CCC1(CC=C)CCCN1C(=O)c1cc(COc2ccc(C)nc2)on1 | . | 19µM | . | . | / | /
COc1ccc(-c2nnc3sc(COc4ccc(C)cc4)nn23)cc1 | . | ? | . | . | . | .
SMILES | Rab9 promoter act | FLuc counter | NPC1 prom act | ELG1 genotoxic | KinaseGlo FLuc | SMN2 splice enh
CSCC[C@H](NC(=O)Cc1c(C)c2cc3c4c(oc3cc2oc1=O)CCCC4)C(=O)O | . | 10.7µM | . | . | / | /
Cc1ccsc1C(=O)OCc1csc(-c2ccccc2)n1 | 4µM | 0.6µM | ? | 7.3µM | ? | 16µM
CC1(OC(=O)C2CCCC2)C(=O)C=C2C=C(c3ccsc3)N(c3cccc(C#N)c3)C=C2C1=O (configuration not stated) | / | / | / | / | .[7.66 µM] | .[9.22 µM]
O=C(CNc1ccc(F)cc1)c1ccccc1 | . | 15µM | . | ? | . | .
C/C(NC(=O)c1cccs1)=C1\C(=O)C[C@@H]2[C@H]1C2(C)C | ? | 15µM | ? | ? | / | /
Cc1ccc2nc(C(F)(F)F)c(C#N)c(N)c2c1 | . | . | . | . | . | 14.1µM
